# Source: PubChem BioAssay (NCATS)
# Results filed as inconclusive are left out. Entries that show only a call come without a potency. Calls of active or inactive are those of the source. Calls follow the shape of the dose curve; as a rule, active = well fitted inhibition curve with a large enough effect; inconclusive = small, poorly fitted or top-dose-only effect; inactive = no such curve, though single readings can be large or run the other way.
# Test: qHTS Screen of the MIPE 4.0 Collection Against Ewings Sarcoma (TC32) (AID 1259256); also: nearly all actives have a fitted effect of over 45% in size
# Details: TC32 Ewing sarcoma viability, CellTiter-Glo, 48 h; series mostly up to 45.8 µM; viability (percent of control): at the top concentration
# Method in brief: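 Viability screen: 48 h incubation at 37C, 95% humidity, 5% CO2 with serially titrated compound, followed by CellTiter-Glo readout.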
# Potency is read from the fitted curve at half-maximal effect.
SMILES,viability (percent of control),Potency
CC(=O)C1=C(O)C=C2Oc3c(C(C)=O)c(O)c(C)c(O)c3C2(C)C1=O (stereo not given),134% (inactive),–
C=CC(=O)N1CCc2ccc(-n3c(=O)ccc4cnc5ccc(-c6cnn(C)c6)cc5c43)cc21,–,3320 nM (active)
CC(Cc1ccc(O)c(O)c1)(NN)C(=O)O (stereo not given),–,23500 nM (active)
CCNC(=O)Nc1ccc(-c2nc3c(c(N4CCOC[C@H]4C)n2)CCN(C2COC2)C3)cc1,–,935 nM (active)
CC1(C)O[C@@H]2C[C@H]3[C@@H]4CCC5=CC(=O)C=C[C@]5(C)[C@@H]4[C@@H](O)C[C@]3(C)[C@]2(C(=O)CO)O1,117% (inactive),–
O=C(Nc1ccc(Oc2ccnc3[nH]ccc23)c(F)c1)c1cccn(-c2ccc(F)cc2)c1=O,141% (inactive),–
C[C@@H]1[C@H](C)CC[C@]2(C(=O)O)CC[C@]3(C)C(=CC[C@@H]4[C@@]5(C)C[C@@H](O)[C@H](O)[C@@](C)(CO)[C@H]5CC[C@]43C)[C@@H]12,128% (inactive),–
CCCCCCCCCCCCc1ccc(S(=O)(=O)Nc2nncs2)cc1,137% (inactive),–
CON=C(C(=O)N[C@@H]1C(=O)N2C(C(=O)O)=C(CSC(=O)c3ccco3)CS[C@H]12)c1csc(N)n1,159% (inactive),–

# Test: P-glycoprotein substrates identified in KB-3-1 adenocarcinoma cell line, qHTS therapeutic library screen (AID 1346986); also: nearly all actives have a fitted effect of over 60% in size;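 also: potency is for cytotoxicity meaning loss of cell viability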
# Details: KB-3-1 parental cells viability, CellTiter-Glo, 72 h; series mostly up to 44.5 µM; activity change, negative = cytotoxicity: at the top concentration
# Method in brief: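 In 1536-well format, 500 cells/well received pinned compound titrations and were incubated 72 h, 5% CO2. Viability was read by CellTiter-Glo; cytotoxic if AC50 < 10 uM and efficacy >50%.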
SMILES,outcome,"activity change, negative = cytotoxicity",Potency
CON=C(C(=O)N[C@@H]1C(=O)N2C(C(=O)O)=C(Cn3ccc(=N)n3CCO)CS[C@H]12)c1csc(N)n1,inactive,–,–
CCc1cc(C(C)=NOCc2ccc(C3CCCCC3)c(C(F)(F)F)c2)ccc1CN1CC(C(=O)O)C1,inactive,–,–
COc1ccc([C@@H]2CNC(=O)C2)cc1OC1CCCC1,inactive,–,–
N#CC(=Cc1ccc(O)c(O)c1)C(=O)NCc1ccccc1,inactive,–,–
CC(=O)O[C@]1(C(C)=O)CC[C@H]2[C@@H]3C=C(C)C4=CC(=O)CC[C@]4(C)[C@@H]3CC[C@@]21C,inactive,–,–
C=CC[C@@H]1C=C(C)C[C@H](C)C[C@H](OC)[C@H]2O[C@@](O)(C(=O)C(=O)N3CCCC[C@H]3C(=O)O[C@H](C(C)=C[C@@H]3CC[C@H](O)[C@H](OC)C3)[C@@H](C)[C@@H](O)CC1=O)[C@@H](C)C[C@@H]2OC,inactive,–,–
COc1cc(C)c(Sc2cnc(NC(=O)c3ccc(CNC(C)C(C)(C)C)cc3)s2)cc1C(=O)N1CCN(C(C)=O)CC1 (stereo not given),–,-0.152% (inactive),–
COc1ccc(Nc2cc(-c3cnc(N)nc3)nc(N3CCOCC3)n2)cn1,–,–,1460 nM (active)
C[N+]1(C)[C@@H]2C[C@@H](OC(=O)C(O)(c3cccs3)c3cccs3)C[C@H]1[C@@H]1O[C@@H]12,inactive,–,–
CC(=O)N[C@H]1[C@@H]([C@H](O)[C@H](O)CO)OC(C(=O)O)=C[C@@H]1N=C(N)N,inactive,–,–
C=C1C[C@@]2(O)O[C@@]3(C[C@H]2C(C)C)[C@H](C)CC[C@H]13,inactive,–,–
CS(=O)(=O)N1CCc2c(-c3cnc(N)nc3)nc(N3CCOCC3)nc21,–,–,820 nM (active)
O=C(O)c1ccc(Nc2ncc3c(n2)-c2ccc(Cl)cc2C(c2c(F)cccc2F)=NC3)cc1,–,–,820 nM (active)
Cc1ccc2nc(NCCN)c3ncc(C)n3c2c1,–,–,5170 nM (active)
O=C(O)C=Cc1ccc(Cn2ccnc2)cc1,inactive,–,–
CC(=O)N1CCN(c2ccc(OCc3nn(C)c(C)c3-c3cccc4c(CCCOc5cccc6ccccc56)c(C(=O)O)n(Cc5cccnc5)c34)cc2)CC1,inactive,–,–
NC1=N[C@H]2[C@H](CS[C@H]2CCCCC(=O)O)N1,inactive [at 17.4 µM],–,–
OCc1ccccc1O[C@@H]1O[C@H](CO)[C@H](O)[C@H](O)[C@H]1O,inactive,–,–
OCCN1C[C@H](O)[C@@H](O)[C@H](O)[C@@H]1CO,inactive,–,–
COC(=O)[C@@H]1CC2=CC(=O)CC[C@]2(C)[C@@]23O[C@@H]2C[C@@]2(C)[C@H](CC[C@@]24CCC(=O)O4)[C@@H]13,inactive,–,–
Cc1cn([C@@H]2O[C@H](CO)[C@@H](O)[C@H]2F)c(=O)[nH]c1=O,inactive,–,–
Cc1ccccc1C(=O)Nc1ccc(C(=O)N2CCCC(O)c3cc(Cl)ccc32)c(C)c1 (stereo not given),inactive,–,–
CNC(=O)Nc1ccc(-c2nc(N3CC4CCC(C3)O4)c3cnn(C4CCC5(CC4)OCCO5)c3n2)cc1,–,–,41.1 nM (active)
CN[C@H]1[C@@H](O)[C@@H]2O[C@@H]3O[C@H](C)CC(=O)[C@]3(O)O[C@@H]2[C@@H](NC)[C@H]1O,inactive,–,–
O=c1[nH]c(=O)n([C@H]2C[C@@H](O)[C@@H](CO)O2)cc1C=CBr,inactive,–,–
C=Cc1c(C)c2cc3nc(cc4[nH]c(cc5nc(cc1[nH]2)C(C)=C5CCC(=O)O)c(CCC(=O)OC)c4C)[C@@]1(C)C3=CC=C(C(=O)OC)[C@H]1C(=O)OC,inactive,–,–
